# Laboratory results: PubChem BioAssay
# Inconclusive results are not listed. Activity calls are given as the source filed them. Cut-off read from the data, not from the text of the source, unless noted: active = inhibition above about 80%; inactive = the rest.
# Key:
# [1] = liver-stage malaria parasite growth inhibition, primary screen, cell-based, HepG2, luciferase luminescence, HepG2 viability (AID 624349; in the data active = parasite load remaining mostly below about 12%, no sharp cut-off; inactive = mostly above about 10%;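 note: 100% = mean of DMSO negative control wells on the same plate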); details: P. berghei liver stage in HepG2, luciferase luminescence, concentration not given here; parasite load remaining: stronger effect = lower value; viability: measured here: HepG2 viability without parasites
# [2] = differential killing of epithelial or mesenchymal cells, primary screen, imaging, PC-3E GFP, TEM4-18 mCherry, co-culture (AID 1345086;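 active = compounds killing one labelled cell type while sparing the other, by normalised counts and ratio limits, not self-fluorescent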;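 note: cells exposed to compound for 72 h before imaging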;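 for red/green cell ratio (normalised): normalised mesenchymal count divided by normalised epithelial count so high means epithelial killing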); details: imaging cell counts, at 1 µM
# [3] = growth inhibition of DIPG glioma cells, dose response, cell-based, SU-DIPG-XVII, MIPE5.0, CellTiter-Glo, qHTS (AID 1347060; cut-off not given, nearly all actives have AC50 up to about 26 µM;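 note: cells exposed to compound for 48 hours before viability readout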); details: SU-DIPG-XVII viability, CellTiter-Glo ATP luminescence
# [4] = growth inhibition of DIPG glioma cells, dose response, cell-based, SU-DIPG-XIII, MIPE5.0, CellTiter-Glo, qHTS (AID 1347064; cut-off not given, nearly all actives have AC50 up to about 23 µM;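 note: cells exposed to compound for 48 hours before the viability read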); details: SU-DIPG-XIII viability, CellTiter-Glo ATP luminescence
# [5] = viability loss in pontine glioma line – cell-based, SU-DIPG-XXV, MIPE5.0, CellTiter-Glo, qHTS, dose response (AID 1347065; cut-off not given, nearly all actives have AC50 up to about 26 µM;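 note: cells exposed to compound for 48 hours before ATP readout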); details: CellTiter-Glo ATP luminescence
# [6] = JHH-DIPG-1 glioma cell viability, MIPE5.0 library, CellTiter-Glo luminescence, qHTS (AID 1347067; cut-off not given, nearly all actives have AC50 up to about 26 µM;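 note: cells exposed to compound for 48 hours before readout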); details: JHH-DIPG-1 glioma viability, CellTiter-Glo ATP luminescence
# [7] = sensitizers of A549 cells to miR-34 induction, primary screen, imaging, A549 dox-inducible miR-34, nuclei and caspase counts (AID 1347080;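 active = compounds whose cell count with miR-34 switched on is under 0.7 times the count with it off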); details: A549 miR-34 inducible, Hoechst nuclei count, 48 h
# [8] = survival rescue of mitochondrial mutant cells in low glucose, primary screen, MELAS cybrids, Rieske KO mouse fibroblasts, CellTiter-Glo (AID 1508586;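 active = mean z-score across replicates of 1.96 or higher in either the MELAS or the Rieske mutant cell line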;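 note: z relative to plate mean and SD of compound and empty wells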)
# [9] = biological target: NAD(+) hydrolase SARM1 (Homo sapiens) (UniProt Q6SZW1); test: SARM1 TIR NADase inhibitors, cell lysate, NAD-Glo luminescence (AID 1508614;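 active = compound whose remaining NAD level is above about 45 nM, limit read from the data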;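 note: higher remaining NAD means stronger inhibition of SARM1 NADase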); details: SAM-TIR HEK293T lysate NADase, at 1 µM, stronger effect = higher value
# Chain of NAD(+) hydrolase SARM1 (Homo sapiens) (Q6SZW1 whole entry, looked up): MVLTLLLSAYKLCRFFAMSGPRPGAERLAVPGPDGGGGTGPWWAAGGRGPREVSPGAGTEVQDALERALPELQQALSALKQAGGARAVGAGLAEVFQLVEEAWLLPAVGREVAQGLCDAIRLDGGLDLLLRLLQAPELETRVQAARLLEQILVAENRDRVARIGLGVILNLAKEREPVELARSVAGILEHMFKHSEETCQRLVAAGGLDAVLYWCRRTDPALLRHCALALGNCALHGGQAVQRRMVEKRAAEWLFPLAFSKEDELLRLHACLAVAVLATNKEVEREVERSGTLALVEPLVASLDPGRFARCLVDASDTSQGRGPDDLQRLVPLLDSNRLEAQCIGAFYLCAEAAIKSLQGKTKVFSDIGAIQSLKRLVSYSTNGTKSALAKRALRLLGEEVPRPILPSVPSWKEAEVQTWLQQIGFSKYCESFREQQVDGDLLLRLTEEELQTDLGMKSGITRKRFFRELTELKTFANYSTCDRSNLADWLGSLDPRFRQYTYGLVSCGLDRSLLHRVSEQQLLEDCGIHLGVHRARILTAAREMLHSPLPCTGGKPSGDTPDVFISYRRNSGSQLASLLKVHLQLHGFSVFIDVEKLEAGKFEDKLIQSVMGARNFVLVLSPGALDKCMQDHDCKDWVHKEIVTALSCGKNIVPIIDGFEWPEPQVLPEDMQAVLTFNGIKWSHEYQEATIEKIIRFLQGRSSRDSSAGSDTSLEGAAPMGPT
# [10] = viability rescue of complex I mutant cybrids, primary screen, cell-based, galactose medium, ATP luminescence (AID 1645843;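 active = z-score of at least 1.8 in each of two replicates, scored against plate mean and spread of sample wells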;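 note: positive z means more ATP and so rescue of galactose-driven cybrid death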); details: complex I mutant cybrid cells, 72 h, stronger effect = higher value
# [11] = LFS_MB_P medulloblastoma growth inhibition, cell-based, chromothripsis tumors, cisplatin or BGB combos (AID 1671449); details: LFS_MB_P medulloblastoma cells;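 note: cells exposed for 96 hours; 0% = vehicle DMSO and 100% = killing by high DMSO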
# [12] = HDN33 neuroblastoma growth inhibition, cell-based, chromothripsis tumors, cisplatin or BGB combos (AID 1671450); details: HDN33 neuroblastoma cells, stronger effect = higher value;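 note: cells exposed to compound for four days; 0% = vehicle DMSO and 100% = cell killing by high DMSO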
# [13] = ICB984 medulloblastoma cell growth inhibition, synergistic combos for chromothripsis tumors, cisplatin or BGB combos (AID 1671451; call rule not given here;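 note: cells exposed for 96 hours before readout; 0% = vehicle DMSO and 100% = killing by high DMSO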); details: ICB984 medulloblastoma cells, drug combinations, stronger effect = higher value
# [14] = LFS_MB_1R medulloblastoma cell growth inhibition, synergistic combos for chromothripsis tumors, cisplatin or BGB combos (AID 1671452); details: LFS_MB_1R medulloblastoma cells, stronger effect = higher value;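 note: cells exposed for 96 hours before readout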
# [15] = HTB85 osteosarcoma cell growth inhibition, synergistic combos for chromothripsis tumors, BGB or cisplatin IC20 combos (AID 1671453); details: HTB85 osteosarcoma cells, drug combinations, stronger effect = higher value;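 note: cells exposed for 96 hours before readout; 0% = vehicle DMSO and 100% = high DMSO killing control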
# [16] = CRL2098 osteosarcoma cell growth inhibition, synergistic combos for chromothripsis tumors, BGB or cisplatin IC20 combos (AID 1671454); details: CRL2098 osteosarcoma cells, drug combinations, stronger effect = higher value;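 note: cells exposed for 96 h before readout; 0% = vehicle DMSO and 100% = killing by high DMSO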
# [17] = HD-MB03 medulloblastoma cell growth inhibition, synergistic combos for chromothripsis tumors, BGB or cisplatin IC20 combos (AID 1671455; in the data active = inhibition above about 83%;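 note: 0% = vehicle DMSO and 100% = high DMSO as cytotoxic control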); details: HD-MB03 medulloblastoma cells, stronger effect = higher value
# [18] = UWB1.289 ovarian carcinoma cell growth inhibition, synergistic combos for chromothripsis tumors, BGB or cisplatin combos (AID 1671456); details: UWB1.289 ovarian carcinoma cells, stronger effect = higher value;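 note: cells exposed to compound for four days; 0% = vehicle DMSO and 100% = killing by high DMSO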
# [19] = LFS_MB_2R medulloblastoma cell growth inhibition, synergistic combos for chromothripsis tumors, cisplatin combos (AID 1671457); details: LFS_MB_2R medulloblastoma cells, stronger effect = higher value;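 note: cells exposed to compound for four days before readout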
# [20] = MDA-MB-436 breast carcinoma cell growth inhibition, synergistic combos for chromothripsis tumors, BGB or cisplatin combos (AID 1671458; call rule not given here;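 note: cells exposed for 96 hours; 0% = vehicle DMSO and 100% = killing by high DMSO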); details: MDA-MB-436 breast carcinoma growth inhibition, drug combinations, stronger effect = higher value
# [21] = UWB1.289_BRCA1 ovarian cancer growth, cell-based, BGB or cisplatin combinations (AID 1671459); details: UWB1.289 BRCA1 ovarian carcinoma, drug combinations, stronger effect = higher value
# [22] = human astrocyte viability loss, single and combined drugs, cytotoxicity control for chromothriptic childhood tumor combination screen, cell-based, BGB or cisplatin IC20 combos (AID 1671460); details: Human astrocytes, drug combinations, stronger effect = higher value;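 note: cells exposed to compounds for 96 hours before viability readout; 0% = vehicle and 100% = killing control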
# [23] = growth inhibition of BT084 medulloblastoma cells, cell-based, ICGC_MB145, cisplatin and BGB IC40 combos (AID 1671461); details: drug combinations, stronger effect = higher value;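 note: cells exposed to drugs for 96 hours; 0% = vehicle DMSO and 100% = high DMSO full killing control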
# [24] = growth inhibition of RCMB18 medulloblastoma cells, cell-based, cisplatin and BGB IC40 combos (AID 1671462); details: stronger effect = higher value;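 note: cells exposed to compound for four days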
# [25] = growth inhibition of CRL1545 osteosarcoma cells, cell-based, cisplatin and BGB IC20 combos (AID 1671464); details: stronger effect = higher value;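 note: cells exposed to compound for 96 hours before readout; 0% = vehicle DMSO and 100% = high DMSO killing control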
# [26] = measured here: combination with BGB IC40, at 0.05 µM
# [27] = measured here: with BGB IC20 combination, at 0.5 µM
# [28] = measured here: with cisplatin IC20 combination, at 0.5 µM
# [29] = measured here: combination with cisplatin, at 0.5 µM
# [30] = measured here: combination with cisplatin, at 5 µM
smiles,measurement,setting,value
Cc1c(-c2cnccn2)ssc1=S,parasite load remaining,[1],10.1% (inactive)
same,viability,[1],65%
same,red/green cell ratio (normalised),"[2]; actives lie on both sides, counts scaled to control wells, 1 = unselective",1.09 (inactive)
same,normalised cell number,[2]; measured here: epithelial PC-3E GFP cell survival,0.9
same,normalised cell number,[2]; measured here: mesenchymal TEM4-18 mCherry cell survival,0.98
same,AC50,[3],10.5 µM (active)
same,AC50,[4],10.5 µM (active)
same,AC50,[5],11.8 µM (active)
same,AC50,[6],14.8 µM (active)
same,fold change,"[7]; stronger effect = lower value, cell number ratio, induced over uninduced",0.88 (inactive)
same,fold change,[7]; measured here: relative caspase fold change +Dox/-Dox,1.25
same,cell count,"[7]; measured here: total cells with miR-34 induction, stronger effect = lower value",9050
same,cell count,[7]; measured here: total cells without miR-34 induction,10300
same,z-score,"[8]; MELAS cybrid survival, CellTiter-Glo 48 h, stronger effect = higher value",0.683 (inactive)
same,z-score,"[8]; Rieske KO mouse fibroblast survival, CellTiter-Glo 72 h",-0.106
same,remaining NAD,[9],10 nM (inactive)
same,z-score,[10],-0.085 (inactive)
same,inhibition,"[11]; at 0.5 µM, stronger effect = higher value",-20.5% (inactive)
same,inhibition,"[11]; measured here: combination with BGB IC20, at 0.005 µM",-19.2%
same,inhibition,"[11]; measured here: combination with BGB IC40, at 0.005 µM",-19%
same,inhibition,[11]; [26],-17.6%
same,inhibition,"[11]; measured here: combination with cisplatin, at 0.5 µM, stronger effect = higher value",-32.1%
same,inhibition,"[11]; measured here: combination with cisplatin, at 5 µM, stronger effect = higher value",-10.5%
same,inhibition,"[12]; BGB combo, at 5 µM",-58.5%
same,inhibition,[12]; at 0.5 µM,-42% (inactive)
same,inhibition,"[12]; cisplatin combo, at 5 µM",-70%
same,inhibition,[12]; [27],-31.4%
same,inhibition,[12]; [28],-48.3%
same,inhibition,"[12]; single agent, at 5 µM",-46.9%
same,inhibition,"[13]; BGB IC20 combo, at 0.005 µM",-28.8%
same,inhibition,"[13]; BGB IC40 combo, at 0.005 µM",-23.8%
same,inhibition,"[13]; BGB IC40 combo, at 0.05 µM",-8.66%
same,inhibition,[13]; at 0.5 µM,-19.7% (inactive)
same,inhibition,"[13]; cisplatin combo, at 0.05 µM",-8.66%
same,inhibition,"[13]; cisplatin combo, at 0.5 µM",-33.7%
same,inhibition,"[13]; cisplatin combo, at 5 µM",-21.2%
same,inhibition,"[13]; measured here: 5 uM single agent, at 5 µM",-0.147%
same,inhibition,[14]; at 0.5 µM,-48.5% (inactive)
same,inhibition,[14]; [26],12.7%
same,inhibition,[14]; [29],-42.8%
same,inhibition,[14]; [30],-46.1%
same,inhibition,[15]; at 0.5 µM,-26% (inactive)
same,inhibition,"[15]; measured here: with BGB IC20, at 0.5 µM",-48%
same,inhibition,"[15]; measured here: with BGB IC20, at 5 µM",-29.8%
same,inhibition,"[15]; measured here: with cisplatin IC20, at 0.5 µM",-19.3%
same,inhibition,"[15]; measured here: with cisplatin IC20, at 5 µM",6.84%
same,inhibition,"[15]; single agent, at 5 µM",-28%
same,inhibition,[16]; at 0.5 µM,-91.2% (inactive)
same,inhibition,"[16]; measured here: combination with BGB at IC20, at 0.5 µM",-80.8%
same,inhibition,"[16]; measured here: combination with cisplatin at IC20, at 0.5 µM",-109%
same,inhibition,[17]; at 0.5 µM,-13% (inactive)
same,inhibition,"[17]; measured here: combo with BGB at IC20, at 0.5 µM",-1.23%
same,inhibition,"[17]; measured here: combo with cisplatin at IC20, at 0.5 µM",-23%
same,inhibition,[18]; at 0.5 µM,-15.7% (inactive)
same,inhibition,"[18]; measured here: inhibition with BGB combination, at 0.05 µM",-24.2%
same,inhibition,"[18]; measured here: inhibition with cisplatin combination, at 0.05 µM",3.36%
same,inhibition,[19]; at 0.5 µM,-15.7% (inactive)
same,inhibition,[19]; [29],-6.9%
same,inhibition,[19]; [30],-12.4%
same,inhibition,[20]; at 0.5 µM,-20.6% (inactive)
same,inhibition,"[20]; measured here: BGB combination, at 0.5 µM",-19.7%
same,inhibition,"[20]; measured here: BGB combination, at 5 µM",-36%
same,inhibition,"[20]; measured here: cisplatin combination, at 0.5 µM",-33%
same,inhibition,"[20]; measured here: cisplatin combination, at 5 µM",-12.1%
same,inhibition,"[21]; BGB combination, concentration series, at 5 µM",-4.42%
same,inhibition,[21]; at 0.5 µM,-14.9% (inactive)
same,inhibition,"[21]; cisplatin combination, concentration series, at 5 µM",-10.4%
same,inhibition,[22]; at 0.5 µM,0.12% (inactive)
same,inhibition,"[22]; measured here: combo with BGB IC20, at 0.5 µM",-4.93%
same,inhibition,"[22]; measured here: combo with cisplatin IC20, at 0.5 µM",-9.68%
same,inhibition,[23]; at 0.5 µM,-10.9% (inactive)
same,inhibition,"[23]; cisplatin combination, at 0.5 µM",-13.8%
same,inhibition,"[23]; cisplatin combination, at 5 µM",-45.9%
same,inhibition,"[23]; measured here: BGB IC40 combination 0.05 uM, at 0.05 µM",2.43%
same,inhibition,"[23]; single agent, at 5 µM",-13.6%
same,inhibition,[24]; at 0.5 µM,-21% (inactive)
same,inhibition,"[24]; cisplatin combo, at 5 µM",-46.1%
same,inhibition,"[24]; measured here: BGB IC40 combination, at 0.05 µM",-10.6%
same,inhibition,[24]; [29],-54.1%
same,inhibition,"[24]; single agent, at 5 µM",-29.2%
same,inhibition,[25]; at 0.5 µM,-60.7% (inactive)
same,inhibition,[25]; [27],-51%
same,inhibition,[25]; [28],-65.5%
same,inhibition,"[25]; single agent, at 0.05 µM",-3.94%
same,inhibition,"[25]; single agent, at 5 µM",-64.9%
